Structures are written as SMILES. The campaign covered roughly 39,000 compounds. About 3,300 (8.5%) were called active. Shown is part of a subset that was picked to be rich in actives.

This test concerns HepG2. The test is described as follows: cytotoxicity call (relative viability < 0.9). To be noted: 10 µM.
For `C[C@H]1CN([C@@H](C)CO)C(=O)c2cc(NC(=O)Nc3ccccc3)ccc2O[C@H]1CN(C)Cc1ccc(C(=O)Nc2ccccc2N)cc1`, the cytotoxicity call is “inactive”. Then `Cn1c(O)cc(=O)n(C)c1=O`, with “inactive”.

With `C[C@H](CO)N1C[C@H](C)[C@H](CN(C)C)Oc2cc(C#CCN(C)C)ccc2S1(=O)=O`, the cytotoxicity call is “inactive”. In the case of `COc1cc2c(cc1OC)CN(CCc1ccc(NC(=O)c3cc(OC)c(OC)cc3NC(=O)c3cnc4ccccc4c3)cc1)CC2`, the cytotoxicity call is “active”. For the molecule `COc1cccc(C#Cc2ccc([C@H]3[C@H](CO)N4C(=O)CN(S(=O)(=O)c5ccccc5C)C[C@@H]34)cc2)c1`, the cytotoxicity call is “inactive”.

With `C[C@@H]1CCCCO[C@H](CN(C)S(=O)(=O)c2ccc(F)cc2)[C@@H](C)CN([C@@H](C)CO)C(=O)c2cc(NS(=O)(=O)c3ccc(Cl)cc3)ccc2O1`, the cytotoxicity call is “inactive”. As for `C[C@@H]1CCCCO[C@H](CN(C)Cc2ccncc2)[C@H](C)CN([C@@H](C)CO)C(=O)c2cc(NC(=O)Nc3cccc4ccccc34)ccc2O1`, the cytotoxicity call is “active”. Then `NC(=O)N/N=C/c1ccc([N+](=O)[O-])o1`, with “inactive”; and `C[C@H](CO)N1C[C@H](C)[C@H](CN(C)S(=O)(=O)c2ccc(Cl)cc2)OCCCC[C@H](C)Oc2ccc(NC(=O)Nc3cccc4ccccc34)cc2C1=O`, with “inactive”. With `Cc1noc(C)c1NC(=O)Nc1ccc2c(c1)C(=O)N([C@H](C)CO)C[C@H](C)[C@H](CN(C)S(=O)(=O)c1ccccc1)OCCCC[C@H](C)O2`, the cytotoxicity call was “inactive”. Then `Cc1noc(C)c1NC(=O)N(C)C[C@@H]1OCCCC[C@@H](C)Oc2ccc(NC(=O)C3CCCCC3)cc2C(=O)N([C@@H](C)CO)C[C@H]1C`, with “inactive”. As for `C[C@@H]1CCCCO[C@H](CN(C)C(=O)Nc2ccc(F)cc2)[C@@H](C)CN([C@H](C)CO)C(=O)c2cc(NC(=O)Nc3ccccc3)ccc2O1`, the cytotoxicity call was “inactive”. The entry for `O=C(C[C@H]1C[C@@H]2c3cc(NS(=O)(=O)c4ccc(F)cc4)ccc3O[C@@H]2[C@@H](CO)O1)NCc1cccnc1` is “inactive”. Then `O=C(C[C@@H]1CC[C@H]2[C@@H](COC[C@@H](O)CN2S(=O)(=O)c2ccc(F)cc2)O1)N[C@@H]1CCN(Cc2ccccc2)C1`, with “inactive”; and `C[C@@H]1CCCCO[C@H](CN(C)Cc2ccc(C(=O)O)cc2)[C@H](C)CN([C@@H](C)CO)C(=O)c2cc(NS(=O)(=O)c3ccc(Cl)cc3)ccc2O1`, with “inactive”; and `CN(C)C(=O)[C@H]1[C@H](CO)[C@H]2Cn3c(ccc(C4=CCCC4)c3=O)[C@@H]1N2S(=O)(=O)c1cn(C)cn1`, with “inactive”. Then `CN1CCc2cccc3c2C1Cc1ccc(O)c(O)c1-3.Cl` (stereo not given), with “active”; and `COc1cccc(C(=O)Nc2ccc3c(c2)C(=O)N(C)[C@H]2CC[C@H](CC(=O)NCC4CC4)O[C@@H]2CO3)c1`, with “inactive”.

With `C[C@@H]1CCCCO[C@@H](CN(C)C(=O)NC2CCCCC2)[C@@H](C)CN([C@@H](C)CO)C(=O)c2cc(NC(=O)Nc3ccc(F)cc3)ccc2O1`, the cytotoxicity call is “inactive”. Then `COc1ccc(NC(=O)Nc2ccc3c(c2)C(=O)N([C@@H](C)CO)C[C@H](C)[C@H](CN(C)Cc2ccccc2)OCCCC[C@@H](C)O3)cc1`, with “inactive”; and `Cc1ccc(S(=O)(=O)N(C)C[C@@H]2OCCCC[C@@H](C)Oc3ccc(NS(=O)(=O)c4ccc(F)cc4)cc3C(=O)N([C@@H](C)CO)C[C@@H]2C)cc1`, with “inactive”; and `CCS(=O)(=O)N1CCC[C@]2(C(=O)NCC3CC3)CN(Cc3cnn(C)c3)C[C@H]2C1`, with “inactive”. Then `C[C@H](CO)N1C[C@H](C)[C@@H](CN(C)C(=O)Nc2ccccc2)Oc2ccc(NC(=O)Nc3cccc4ccccc34)cc2C1=O`, with “inactive”; and `C[C@@H]1CN([C@H](C)CO)C(=O)Cc2cc(NC(=O)Nc3cccc4ccccc34)ccc2O[C@H]1CN(C)S(=O)(=O)c1ccc(Cl)cc1`, with “inactive”. Then `Cc1noc(C)c1S(=O)(=O)Nc1ccc2c(c1)CC(=O)N([C@H](C)CO)C[C@H](C)[C@@H](CN(C)Cc1ccc(Oc3ccccc3)cc1)O2`, with “active”. Regarding `Cc1ccc(S(=O)(=O)N(C)C[C@H]2Oc3ccc(NC(=O)Nc4ccc(C(F)(F)F)cc4)cc3CC(=O)N([C@@H](C)CO)C[C@H]2C)cc1`, the cytotoxicity call is “active”. Then `CCc1nc2c(OCC(=O)c3ccc(Cl)cc3Cl)cccn2c1N(C=O)Cc1ccc(OC)cc1`, with “inactive”; and `O=C(Cc1ccncc1)Nc1ccc2c(c1)[C@H]1C[C@H](CC(=O)N3CCc4ccccc4C3)O[C@@H](CO)[C@H]1O2`, with “inactive”; and `COCCN1C[C@H]2[C@H](OC)CCN(S(=O)(=O)c3cn(C)cn3)[C@H]2C1`, with “inactive”.

For the molecule `C[C@@H]1[C@@H]([Si](C)(C)F)[C@H](CCO)O[C@@]12C(=O)N(Cc1cccc(N3C(=O)c4cccc5cccc3c45)c1)c1ccccc12`, the cytotoxicity call is “inactive”. The entry for `C[C@H]1CN([C@@H](C)CO)C(=O)c2cc(NC(=O)Nc3ccc(F)cc3)ccc2O[C@@H]1CN(C)Cc1ccc(Oc2ccccc2)cc1` is “active”; for `C[C@@H]1CN([C@H](C)CO)C(=O)Cc2cc(NC(=O)NC3CCCCC3)ccc2O[C@H]1CN(C)Cc1ccc(C(F)(F)F)cc1` it is “inactive”. Then `C[C@@H]1CN([C@@H](C)CO)C(=O)c2cc(C#CCN(C)C)cnc2O[C@H]1CN(C)Cc1cccc(C(=O)O)c1`, with “inactive”. Then `C[C@H](CO)N1C[C@H](C)[C@H](CN(C)C(=O)Nc2ccc(C(F)(F)F)cc2)Oc2c(NC(=O)Nc3ccc(F)cc3)cccc2C1=O`, with “inactive”.

`O=C(CCCCCC(=O)Nc1ccccc1O)N/N=C/[C@H](O)[C@@H](O)[C@H](O)[C@H](O)CO[C@H]1O[C@H](CO)[C@H](O)[C@H](O)[C@H]1O`: the cytotoxicity call was “inactive”. The entry for `C[C@H](CO)N1C[C@H](C)[C@@H](CN(C)C(=O)Nc2ccccc2)Oc2cc(C#C[C@@H](C)O)ccc2S1(=O)=O` is “inactive”; for `C[C@H](CO)N1C[C@H](C)[C@H](CN(C)C(=O)Nc2ccccc2)Oc2ccc(NC(=O)CCCN(C)C)cc2C1=O` it is “inactive”. With `C[C@@H]1CN([C@H](C)CO)C(=O)Cc2cc(NC(=O)Nc3cccc4ccccc34)ccc2O[C@H]1CN(C)Cc1ccc(Oc2ccccc2)cc1`, the cytotoxicity call is “inactive”. For the molecule `CN1Cc2c(Cl)cc(Cl)cc2[C@H](c2cccc(S(=O)(=O)NCCOCCOCCNC(=O)NCCCCNC(=O)NCCOCCOCCNS(=O)(=O)c3cccc([C@@H]4CN(C)Cc5c(Cl)cc(Cl)cc54)c3)c2)C1`, the cytotoxicity call is “inactive”. Then `C[C@@H]1CCCCO[C@@H](CN(C)C(=O)NC2CCCCC2)[C@H](C)CN([C@H](C)CO)C(=O)c2cc(NC(=O)Nc3cccc4ccccc34)ccc2O1`, with “inactive”; and `C[C@@H]1CN([C@@H](C)CO)C(=O)c2cccc(NC(=O)C3CCCCC3)c2O[C@@H]1CN(C)Cc1ccc(C(F)(F)F)cc1`, with “inactive”; and `CC(=O)OC12COC1CC(O)C1(C)C(=O)C(O)C3=C(C)C(OC(=O)C(O)C(NC(=O)OC(C)(C)C)c4ccccc4)CC(O)(C(OC(=O)c4ccccc4)C21)C3(C)C.O.O.O` (stereo not given), with “active”. Then `C[C@@H]1CN([C@H](C)CO)S(=O)(=O)c2ccc(C#Cc3ccncc3)cc2O[C@H]1CN(C)C(=O)c1ccncc1`, with “active”; and `CCN(CC)CCOc1ccc(C(=C(Cl)c2ccccc2)c2ccccc2)cc1.O=C(O)CC(O)(CC(=O)O)C(=O)O`, with “active”; and `C[C@@H]1CN([C@H](C)CO)C(=O)c2cc(NS(C)(=O)=O)ccc2O[C@@H](C)CCCCO[C@H]1CN(C)Cc1ccc(Cl)c(Cl)c1`, with “active”. Then `C#CCN([C@H](/C=C/C1CC1)[C@@H](O)CCn1cc(-c2ccc(C(=O)NO)s2)nn1)[C@@H](Cc1ccccc1)C(=O)OC`, with “inactive”; and `C[C@@H]1CN(CCO[Si](C)(C)C(C)(C)C)C(=O)c2cc(NC(=O)Nc3ccccc3)ccc2O[C@@H](C)CCCCO[C@H]1CN(C)S(=O)(=O)c1ccc(F)cc1`, with “inactive”; and `C[C@H](CO)N1C[C@H](C)[C@H](CN(C)C(=O)Nc2ccc3c(c2)OCO3)OCCCC[C@H](C)Oc2ccc(NS(=O)(=O)c3ccc(F)cc3)cc2C1=O`, with “inactive”.

Take `C=C/C=C/[C@@H]1C(=C)CN([C@@H](Cc2ccccc2)C(=O)OC)[C@H]1[C@@H](O)CCn1cc(-c2ccc(C(=O)NO)s2)nn1`: the cytotoxicity call was “inactive”. Then `C[C@H](CO)N1C[C@H](C)[C@H](CN(C)C(=O)Nc2ccc3c(c2)OCO3)Oc2ccc(NS(=O)(=O)c3cn(C)cn3)cc2CC1=O`, with “inactive”; and `COc1ccc2cc1Oc1ccc(cc1)C[C@H]1c3cc(c(OC)cc3CCN1C)Oc1c(OC)c(OC)cc3c1[C@H](C2)N(C)CC3`, with “active”. The entry for `C[C@@H]1CN([C@H](C)CO)C(=O)Cc2cc(NC(=O)Nc3ccc4c(c3)OCO4)ccc2O[C@H]1CN(C)Cc1ccc(C(=O)Nc2ccccc2N)cc1` is “inactive”; for `C[C@@H]1CN([C@@H](C)CO)S(=O)(=O)c2ccc(C#CCN(C)C)cc2O[C@@H]1CN(C)Cc1ccc(F)cc1` it is “inactive”; for `C[C@H](CO)N1C[C@H](C)[C@@H](CN(C)Cc2ccc(Cl)c(Cl)c2)OCCCC[C@H](C)Oc2ccc(NC(=O)C3CCCCC3)cc2C1=O` it is “inactive”. The entry for `C[C@@H]1CCCCO[C@@H](CN(C)C(=O)C2CCCCC2)[C@H](C)CN([C@@H](C)CO)C(=O)c2cc(NS(=O)(=O)c3ccc(Cl)cc3)ccc2O1` is “inactive”; for `O=c1[nH]nc(N2CCOCC2)c(=O)[nH]1` it is “inactive”; for `C[C@@H]1CN([C@H](C)CO)C(=O)Cc2cc(NC(=O)Cc3ccccc3)ccc2O[C@@H]1CN(C)Cc1ccc(C(F)(F)F)cc1` it is “active”.

With `C[C@H](CO)N1C[C@H](C)[C@H](CN(C)Cc2ccc(-c3ccccc3)cc2)Oc2ccc(NC(=O)Nc3cccc4ccccc34)cc2C1=O`, the cytotoxicity call is “active”. `C[C@H](NC(=O)C[C@H]1C[C@H]2c3cc(NC(=O)Nc4ccc(C(F)(F)F)cc4)ccc3O[C@H]2[C@@H](CO)O1)c1ccccc1`: the cytotoxicity call is “inactive”.

Consider `Cn1cnc2c1c(=O)[nH]c(=O)n2C`, for which the cytotoxicity call was “inactive”.

On to `Cc1noc(C)c1NC(=O)N(C)C[C@H]1OCCCC[C@@H](C)Oc2ccc(NC(=O)Nc3cccc4ccccc34)cc2C(=O)N([C@H](C)CO)C[C@@H]1C`, for which the cytotoxicity call is “inactive”. The entry for `Cc1ccc(S(=O)(=O)Nc2cccc3c2O[C@@H](CN(C)S(=O)(=O)c2ccc(F)cc2)[C@@H](C)CN([C@H](C)CO)C3=O)cc1` is “inactive”; for `COc1ccc(S(=O)(=O)Nc2ccc3c(c2)C(=O)N([C@H](C)CO)C[C@@H](C)[C@@H](CN(C)C(=O)C2CCCCC2)OCCCC[C@H](C)O3)cc1` it is “inactive”; for `O=C(C[C@@H]1CC[C@H]2[C@@H](COC[C@H](O)CN2C(=O)Nc2ccc(C(F)(F)F)cc2)O1)NCCc1ccncc1` it is “inactive”. Take `C[C@@H]1CCCCO[C@H](CN(C)C(=O)Nc2ccc(C(F)(F)F)cc2)[C@@H](C)CN([C@H](C)CO)C(=O)c2cc(NC(=O)Nc3ccccc3)ccc2O1`: the cytotoxicity call was “inactive”. The entry for `COC(=O)C1=C(C)NC(C)=C(C(=O)OC)C1c1ccccc1[N+](=O)[O-]` is “inactive”; for `C[C@@H]1CCCCO[C@@H](CN(C)C(=O)Nc2ccc(F)cc2)[C@@H](C)CN([C@@H](C)CO)C(=O)c2cc(NC(=O)Nc3ccccc3)ccc2O1` it is “inactive”; for `CCS(=O)(=O)N1C[C@]2(C1)CN([C@@H](CO)c1[nH]c3cc(ccc3c12)OC)S(=O)(=O)c1cccc(c1)OC` it is “inactive”. Then `C=C(CO)C(=O)O[C@H]1C[C@@]2(C)OC(=O)/C(=C/C)[C@]2(O)CC[C@@]2(C)CC(=O)[C@]1(C(=C)C(=O)OC)O2`, with “inactive”; and `C[C@H](CO)N1C[C@H](C)[C@H](CN(C)Cc2ccc(C(=O)O)cc2)OCCCC[C@H](C)Oc2ccc(NC(=O)NC3CCCCC3)cc2C1=O`, with “inactive”.
